JMJD2A Tudor = JMJD2A Tudor domain (human) inhibition. AlphaScreen JMJD2A-Tudor / H3K4me3 peptide binding. Potency, µM (doses to about 114 µM), inactives show top-dose activity change, negative = inhibition, hits mostly inhibitors. O75164. 390,000 compounds, 4.4% hits; note: potency is the fitted concentration of half-maximal effect; % is set by controls: 0 for no effect and ±100 for the full control effect; nearly all actives have a fitted effect of over 50% in size
HP1b chromo inh = inhibitors of HP1-beta chromodomain binding to methylated histone tails | P83916 | AlphaScreen HP1-beta / biotin-H3K9me3 peptide binding | Potency, µM (titrated, usually from 114 µM), for inactives: at the top dose activity change, negative = inhibition, usual class: inhibitors | 390,000 compounds, 0.56% hits | AID 540317; note: potency is the fitted concentration of half-maximal effect; nearly all actives have a fitted effect of over 70% in size
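HP1-beta protein (50 nM final) preincubated 30 min at room temperature with biotinylated H3(1-18)K9me3 peptide (50 nM) in PBS pH 7.4, 0.01% Tween-20, then compound added for 30 min. AlphaScreen streptavidin donor/nickel chelate acceptor beads (10 ug/mL final), 30 min dark, luminescence read.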
PI5P4Ka inh = PI5P4K alpha (human) kinase inhibition; P48426; 330,000 compounds, 1.2% hits; max response, %; AID 652105; PI5P4Kalpha enzyme, ADP-Glo luminescence, 60 min; hits give low values; active = max response of -50% or lower; inconclusive = between -30% and -50%; inactive = -30% or higher; note: value at the top dose of about 77 µM; % is set by controls: 0 for no effect and ±100 for the full control effect
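ADP-Glo luminescence end-point after a 60 min room-temperature kinase reaction. PI5P4Kalpha and substrate in HEPES pH 7.4 buffer with EGTA, 0.1% CHAPS and 5% DMSO; ATP at 5 microM final.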
G9a inh = inhibitors of human histone lysine methyltransferase G9a; AID 504332; Q96KQ7; G9a H3K9 monomethylation, AlphaScreen, 2 h; 350,000 compounds, 8.8% hits; Potency, µM (series often up to 102 µM), without a hit: top-dose activity, negative = inhibition, hits mostly inhibitors; note: potency is the fitted concentration of half-maximal effect; % is set by controls: 0 for no effect and ±100 for the full control effect; nearly all actives have a fitted effect of over 75% in size
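Using a bead-based AlphaScreen, monomethylated H3K9 product from 2 h room-temperature reactions (G9a 20 nM, peptide 500 nM, SAM 20 uM) was detected with 0.5 ug/mL rabbit anti-H3K9me1 antibody.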
L3MBTL1 block = inhibitors of human L3MBTL1 | Q9Y468 | AlphaScreen L3MBTL1–H3K9me1 peptide binding | Potency, µM (doses to about 57.1 µM), inactives show at the highest dose activity, negative = inhibition, hits mostly inhibitors | 230,000 compounds, 0.66% hits; note: potency is the fitted concentration of half-maximal effect; % is set by controls: 0 for no effect and ±100 for the full control effect; nearly all actives have a fitted effect of over 60% in size
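AlphaScreen proximity signal between nickel-chelate acceptor and streptavidin donor beads (final 10 ug/mL) reports binding of 50 nM L3MBTL1 to 75 nM biotin-H3 K9me1 peptide; complex incubated with compounds 30 min at room temperature; cefsulodin titration as control.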
BAZ2B block = blocks human BAZ2B; Q9UIF8; AlphaScreen BAZ2B-H3K14Ac peptide displacement; Potency, µM (titrated, usually from 114 µM), for inactives: at the top dose activity change, negative = inhibition, hits mostly inhibitors; 360,000 compounds, 4.4% hits; AID 504333; note: potency is the fitted concentration of half-maximal effect; % is set by controls: 0 for no effect and ±100 for the full control effect; nearly all actives have a fitted effect of over 60% in size
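BAZ2B 50 nM plus b-H3(5-23)K14Ac 50 nM, PBS pH 7.4/0.01% Tween-20, 30 min RT; compound added (max 110 uM), 30 min RT; streptavidin donor/Ni-chelate acceptor beads 10 ug/mL final, 20 min dark; AlphaScreen read.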
The depositor's hits bear a star; [ ] = another dose, or the depositor's remark. Compounds with a hit are over-represented: about 11% of the library has one in this group of screens. Unless noted, calls come from the whole dose curve; as a rule, active = well fitted inhibition curve with a large enough effect; inconclusive = small, poorly fitted or top-dose-only effect; inactive = no such curve, though single readings can be large or run the other way.

For CCc1ccc2oc(-c3ccc(OC)cc3)cc(=Nc3c(C)n(C)n(-c4ccccc4)c3=O)c2c1 the results were JMJD2A Tudor inconclusive, HP1b chromo inh inconclusive, PI5P4Ka inh 5, G9a inh 25µM* and BAZ2B block 40µM*.
COCCCNCc1cc(C)n(-c2cc(S(=O)(=O)N3CCOCC3)ccc2N2CCCC2)c1C was read as JMJD2A Tudor 79µM*, HP1b chromo inh inconclusive and PI5P4Ka inh -6.
For CCOC(=O)C1CCCN(S(=O)(=O)c2ccc3[nH]c(=O)oc3c2)C1 (configuration not stated) the results were JMJD2A Tudor -20%, HP1b chromo inh 11%, G9a inh 7%[59 µM] and BAZ2B block -15%.
Screening CCOc1ccc(/C(O)=C2/C(=O)C(=O)N(c3ccccn3)C2c2ccc(F)cc2)c(C)c1 (configuration not stated) returned JMJD2A Tudor inconclusive, HP1b chromo inh -16%, PI5P4Ka inh 8, G9a inh 28µM* and BAZ2B block -10%.
`ON=Cc1cccn1-c1ccccc1` gave JMJD2A Tudor -33%, HP1b chromo inh -10%, G9a inh -36%[59 µM], L3MBTL1 block -5% and BAZ2B block 50µM*.
For Cc1ccc(/C=N/NC(=S)N2CCOCC2)cc1 the results were JMJD2A Tudor -34%, HP1b chromo inh 13%, PI5P4Ka inh -5, G9a inh 28µM*, L3MBTL1 block inconclusive and BAZ2B block inconclusive.
`O=C(Cn1c(=O)n(CC2CCCO2)c(=O)c2ccccc21)Nc1ccc(F)cc1F` (configuration not stated) gave JMJD2A Tudor 0%, HP1b chromo inh 44%, G9a inh 5%[59 µM] and BAZ2B block 2%.
Cc1c(Cc2ccccc2)sc(N)c1C(N)=O was read as G9a inh 2µM*, L3MBTL1 block -5% and BAZ2B block -29%.
COCCn1c(=O)c(-c2cccs2)nc2cnc(OCc3ccccc3)nc21 was read as G9a inh 6%[12.7 µM].
Cc1ccc(C(=O)CC(=O)c2ccccc2C)c(O)c1 was read as JMJD2A Tudor 5%, HP1b chromo inh 20%, PI5P4Ka inh 13, G9a inh 43% and BAZ2B block 7%.
For O=C(O)c1ccc(N2CCc3ccccc32)c([N+](=O)[O-])c1 the results were JMJD2A Tudor -30%, HP1b chromo inh -4%, PI5P4Ka inh -79*, G9a inh inconclusive and BAZ2B block inconclusive.
Screening Clc1ccc(NN(Cc2ccncc2)c2ccc(Cl)cc2)cc1 returned PI5P4Ka inh 9.
For COc1ccc(N2CCN(CCCNC(=O)Cn3c(=O)c4cccn4c4ccccc43)CC2)cc1 the results were JMJD2A Tudor -35%, HP1b chromo inh inconclusive, PI5P4Ka inh -13, G9a inh 40µM* and BAZ2B block inconclusive.
`CN(C)CCCNC(=O)C(=O)NCC(c1ccc2c(c1)OCO2)N1CCOCC1` (configuration not stated) gave JMJD2A Tudor -17%, HP1b chromo inh 42%[57 µM], G9a inh 1%[59 µM] and BAZ2B block 40%.
For Cc1ccc(OCC(=O)N2CCC(Cc3ccccc3)CC2)c([N+](=O)[O-])n1 the results were JMJD2A Tudor -25%, HP1b chromo inh 26%, PI5P4Ka inh -5, G9a inh 10µM*, L3MBTL1 block -9% and BAZ2B block -4%.
Screening Cc1nc2ccn(Cc3ccco3)c(=O)c2cc1C(=O)NCc1ccccc1 returned JMJD2A Tudor -19%, HP1b chromo inh 23%, G9a inh 30%[59 µM] and BAZ2B block -21%.
`O=C(N/N=C/c1oc(O)c2ccccc12)c1ccccc1` gave JMJD2A Tudor -8%, HP1b chromo inh 38%, PI5P4Ka inh 1, G9a inh 11µM*, L3MBTL1 block 6% and BAZ2B block -16%.
For COc1ccc(C(=O)C2CCCN(C(=O)CSC)C2)cc1OC (configuration not stated) the results were JMJD2A Tudor -11%, HP1b chromo inh 30%, PI5P4Ka inh -5, G9a inh 71µM*, L3MBTL1 block 2% and BAZ2B block 3%.
COc1ccccc1NC(=O)C(=O)N/N=C(\C)CC(=O)Nc1ccccn1 was read as JMJD2A Tudor -8%, HP1b chromo inh 44%, PI5P4Ka inh 4, L3MBTL1 block 4% and BAZ2B block 79µM*.
`O=c1cc(Cc2ccccc2)[nH]c(=S)[nH]1` gave JMJD2A Tudor inconclusive, HP1b chromo inh 49%, PI5P4Ka inh -9, G9a inh inconclusive, L3MBTL1 block 7% and BAZ2B block -2%.
For CCC(C)(C)C1CCc2c(sc(N)c2C(N)=O)C1 (configuration not stated) the results were JMJD2A Tudor inconclusive, HP1b chromo inh -11%, PI5P4Ka inh -28, G9a inh inconclusive, L3MBTL1 block -10% and BAZ2B block inconclusive.
`S=C(NCc1ccccn1)Nc1ccccc1` gave JMJD2A Tudor -2%, HP1b chromo inh 34%, PI5P4Ka inh 6, G9a inh 19%[59 µM], L3MBTL1 block -9% and BAZ2B block 79µM*.
`CC(C)(C)OC(=O)N1CCC(c2c(C(=O)NCc3ccc4c(c3)OCO4)cnn2-c2ccccc2Cl)CC1` gave JMJD2A Tudor -28%, HP1b chromo inh 9%, G9a inh -40%[59 µM] and BAZ2B block -7%[57.1 µM].
Cc1c(NC(=O)C(CC(=O)O)NCc2ccco2)c(=O)n(-c2ccccc2)n1C (configuration not stated) was read as JMJD2A Tudor 5µM*, HP1b chromo inh -7%, PI5P4Ka inh 2, G9a inh inconclusive, L3MBTL1 block 0% and BAZ2B block 50µM*.
`Cc1[nH]nc(N=CC2=C(O)CC(c3ccco3)CC2=O)c1-c1ccc(Cl)cc1` (configuration not stated) gave JMJD2A Tudor 0%, HP1b chromo inh 40%, G9a inh inconclusive and BAZ2B block -2%.
For Cc1ccc(C(=O)Nc2cccc(NC(=O)c3ccc(C)c([N+](=O)[O-])c3)n2)cc1[N+](=O)[O-] the results were JMJD2A Tudor -33%, HP1b chromo inh -10%, PI5P4Ka inh -2, G9a inh 8% and BAZ2B block 2%.
Screening CCOC(=O)c1c(C)[nH]c(C)c1S(=O)(=O)N1CCCC(C(=O)Nc2cc(C)ccc2C)C1 (configuration not stated) returned JMJD2A Tudor -6%, HP1b chromo inh 44%, G9a inh -4%[59 µM] and BAZ2B block -13%.
For COC(=O)C(=C/C=C/c1ccco1)C(=O)OC the results were JMJD2A Tudor -9%, HP1b chromo inh 38%, PI5P4Ka inh 3, G9a inh 45µM*, L3MBTL1 block -7% and BAZ2B block -24%.
CCN(CC)C(=O)c1[nH]cnc1C(=O)N[C@H](C)c1ccccc1 was read as JMJD2A Tudor 89µM*, HP1b chromo inh 21%, PI5P4Ka inh -2, G9a inh -3%[0.501 µM], L3MBTL1 block 7% and BAZ2B block -32%.

Bioassay records as filed in PubChem.
